Reference: PubChem BioAssay (NCATS)
Inconclusive results are not listed. The source made the active and inactive calls. Calls come from the whole dose curve; as a rule, active = well fitted curve in the direction sought with a large enough effect; inconclusive = small, poorly fitted or top-dose-only effect, or another doubt; inactive = no such curve, though single readings can be large; an effect the other way counts as inactive or inconclusive.

Tests used:
[1] = qHTS for compounds that reverse cellular toxicity of Amyloid beta (A-beta) peptide in yeast: LOPAC Validation Assay (AID 720559);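 note: plate controls were DMSO for no effect and equimolar ferric chloride plus clioquinol rescue for full effect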
How it was run: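 Rescue of A-beta toxicity was scored as yeast growth by 600 nm absorbance after 48 hr at 30 C with compound. Normalization used DMSO (negative) and equimolar ferric chloride plus clioquinol (positive).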

[2] = qHTS for Activators of Parkin Expression: LOPAC Validation Assay (FLuc Reporter) (AID 720573;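 note: 0% = DMSO and 100% = positive control compounds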)
How it was run: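 FLuc signal from Parkin-promoter coincidence reporter neuronal cells, normalized to DMSO and positive control (100%). Cells (1,500/well) pre-incubated 24 h, then exposed to LOPAC compounds in 7-point dose response for 24 h at 37 C, 5% CO2.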

[3] = target: T1, Hexokinase-4 (Homo sapiens) + Glucokinase regulatory protein (Homo sapiens) (UniProt P35557+Q14397); experiment: qHTS assay for inhibitors of recombinant human GCK-GKRP interaction: Diaphorase-coupled assay (AID 743205)
T1 sequence (P35557 whole entry, looked up): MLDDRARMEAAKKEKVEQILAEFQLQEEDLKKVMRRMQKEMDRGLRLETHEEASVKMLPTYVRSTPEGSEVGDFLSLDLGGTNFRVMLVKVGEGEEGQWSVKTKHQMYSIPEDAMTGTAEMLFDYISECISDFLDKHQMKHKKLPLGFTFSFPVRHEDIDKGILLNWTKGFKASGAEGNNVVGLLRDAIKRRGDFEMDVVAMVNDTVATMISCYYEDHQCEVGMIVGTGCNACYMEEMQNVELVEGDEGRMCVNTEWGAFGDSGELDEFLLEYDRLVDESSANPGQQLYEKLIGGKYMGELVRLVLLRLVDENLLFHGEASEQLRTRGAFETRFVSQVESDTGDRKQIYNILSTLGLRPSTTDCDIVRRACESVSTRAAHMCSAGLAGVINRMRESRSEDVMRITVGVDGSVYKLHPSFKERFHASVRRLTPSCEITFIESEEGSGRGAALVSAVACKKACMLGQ
T1 sequence (Q14397 whole entry, looked up): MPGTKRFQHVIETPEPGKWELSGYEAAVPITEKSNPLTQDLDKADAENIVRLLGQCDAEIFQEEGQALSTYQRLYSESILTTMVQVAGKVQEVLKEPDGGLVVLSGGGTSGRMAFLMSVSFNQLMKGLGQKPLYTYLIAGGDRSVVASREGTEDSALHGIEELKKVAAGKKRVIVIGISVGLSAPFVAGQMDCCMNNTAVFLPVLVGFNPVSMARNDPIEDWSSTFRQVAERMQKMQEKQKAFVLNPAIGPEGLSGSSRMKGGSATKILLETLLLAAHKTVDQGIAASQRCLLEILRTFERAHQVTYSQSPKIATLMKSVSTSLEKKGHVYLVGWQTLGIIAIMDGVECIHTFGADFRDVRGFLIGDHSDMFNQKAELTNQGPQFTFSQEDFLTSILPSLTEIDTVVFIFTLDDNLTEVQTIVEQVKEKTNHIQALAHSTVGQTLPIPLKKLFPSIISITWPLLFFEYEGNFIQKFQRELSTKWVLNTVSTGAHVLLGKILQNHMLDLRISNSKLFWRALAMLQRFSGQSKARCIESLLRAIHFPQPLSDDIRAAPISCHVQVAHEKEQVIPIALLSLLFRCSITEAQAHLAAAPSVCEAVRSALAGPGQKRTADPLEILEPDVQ
How it was run: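 A kinetic fluorescence read (Ex 525/Em 590 nm, every minute for 30 minutes) tracked resorufin from a G6PDH-diaphorase coupled GCK reaction. It contained 10 nM GST-GCK, 10 nM FLAG-GKRP, 5 mM glucose, 0.4 mM ATP in Hepes pH 7.6. Normalized to with/without-enzyme DMSO controls.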

[4] = target: T1, Hexokinase-4 (Homo sapiens) + Glucokinase regulatory protein (Homo sapiens); experiment: qHTS assay for inhibitors of recombinant human GCK-GKRP interaction: ADP-Glo assay (AID 743206);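 note: plate controls were DMSO plus enzyme for no effect and no enzyme for full effect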
How it was run: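 GST-GCK and FLAG-GKRP (15 nM each in the dispensed mix, with 2 uM S6P) react with 0.4 mM ATP and 5 mM glucose (final) in Hepes pH 7.6 for 60 min at room temperature. ADP is measured by ADP-Glo luminescence.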

[5] = target: Arylsulfatase A (Homo sapiens) (UniProt P15289); experiment: qHTS screen for enhancers of Arylsulfatase A (ASA1): LOPAC Validation Assay (AID 720538); conditions: outcome: dose series up to 57.5 µM
Arylsulfatase A (Homo sapiens), sequence (P15289 whole entry, looked up): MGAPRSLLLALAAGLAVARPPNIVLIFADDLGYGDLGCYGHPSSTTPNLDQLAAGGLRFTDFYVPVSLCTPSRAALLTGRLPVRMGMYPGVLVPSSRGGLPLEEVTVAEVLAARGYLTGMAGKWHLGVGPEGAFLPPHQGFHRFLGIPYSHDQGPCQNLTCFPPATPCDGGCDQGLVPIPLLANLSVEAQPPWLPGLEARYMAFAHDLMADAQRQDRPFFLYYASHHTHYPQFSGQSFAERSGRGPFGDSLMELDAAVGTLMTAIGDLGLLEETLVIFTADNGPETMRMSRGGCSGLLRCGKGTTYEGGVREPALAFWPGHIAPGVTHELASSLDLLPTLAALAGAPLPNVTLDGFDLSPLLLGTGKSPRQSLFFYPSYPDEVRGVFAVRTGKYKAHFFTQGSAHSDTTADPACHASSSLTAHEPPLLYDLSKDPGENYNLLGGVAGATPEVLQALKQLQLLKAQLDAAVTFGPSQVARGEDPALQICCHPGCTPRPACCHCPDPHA
How it was run: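 Enhancer assay in patient-derived MLD fibroblasts carrying ASA-I179S: 48 h compound exposure at 37 C, then 14 h room-temperature pNCS turnover (0.5 mM final) in lysis buffer. Read by fluorescence at 525/598 nm after NaOH stop.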

[6] = qHTS for small molecule inhibitors of Yes1 kinase: Counter Assay (AID 686950);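 note: no kinase present so only ADP-Glo detection of a fixed ADP amount is tested; luminescence from ADP-Glo reporting ADP in a fixed ATP and ADP mixture; series mostly up to about 77 µM; 0% = DMSO wells with ATP plus ADP and -100% = ATP-only wells without ADP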
How it was run: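 Enzyme-free ADP-Glo interference check: compounds were preincubated 20 min in buffer, then an ATP/ADP mix (0.08 mM ATP, 0.02 mM ADP final) was added for 60 min at room temperature before two-step ADP-Glo luminescence detection.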

[7] = target: T1, Hexokinase-4 (Homo sapiens) + Glucokinase regulatory protein (Homo sapiens); experiment: qHTS assay for inhibitors of recombinant human GCK-GKRP interaction: HTRF assay (AID 743207);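 note: 0% = DMSO with GCK present and -100% = DMSO wells lacking GCK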
How it was run: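 After 60 min equilibration at room temperature with anti-FLAG XL665 and anti-GST antibodies, FRET ratio (665/615 nm, excitation 320 nm) was read. Proteins: GST-GCK and FLAG-GKRP, each 5 nM, plus 2 uM S6P, pH 7.1 buffer; GCK-free wells define minimum signal.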

Measured: outcome

C1COC(NC(C2CC2)C2CC2)=N1
inactive: [1] | [2] | [3] | [4]

N[C@@H]1CONC1=O
inactive: [5] | [3] | [4]

O=C1CCc2cc(OCCCCc3nnnn3C3CCCCC3)ccc2N1
not listed: [6] | [7]
inactive: all other assays above

CCN(CC)CCCC(C)Nc1ccnc2cc(Cl)ccc12 (configuration not stated)
not listed: [6] | [7]
inactive: all other assays above

CCc1cc(Nc2nccc(-c3c(-c4ccc(OC)c(C(=O)Nc5c(F)cccc5F)c4)nc4ccccn34)n2)c(OC)cc1N1CCC(N2CCN(S(C)(=O)=O)CC2)CC1
inactive: [6]

OCCC#Cc1nc(-c2ccc(F)cc2)c(-c2ccncc2)n1CCCc1ccccc1
inactive: [6]

CC(C)(C)NCC(O)c1ccc(O)c(CO)c1 (configuration not stated)
inactive: [5] inactive; inhibitor; fitted 8.4921 uM | [1] | [2]

O=C(O)COCCN1CCN(C(c2ccccc2)c2ccc(Cl)cc2)CC1 (configuration not stated)
inactive: [1] | [2] | [3] | [4]

CN1CCN(CCCN2c3ccccc3Sc3ccc(C(F)(F)F)cc32)CC1
not listed: [6] | [7]
inactive: all other assays above

c1ccc([C@H]2CN3CCSC3=N2)cc1
not listed: [6]
inactive: all other assays above

N=c1nc(N2CCCCC2)cc(N)n1O
not listed: [6] | [7]
inactive: all other assays above

NC(=O)C1CCCc2c1[nH]c1ccc(Cl)cc21 (configuration not stated)
inactive: [6]

NCCCC(N)(C(=O)O)C(F)F (configuration not stated)
not listed: [6] | [7]
inactive: all other assays above

Nc1nc2c(ncn2COCCO)c(=O)[nH]1
inactive: [5] | [1] | [3] | [4]
